Article PMC4336329 (PLoS ONE, 2015)
About 14,000 (4.5%) of roughly 310,000 compounds showed an effect of 50% or more. Effects have a minus sign here. The sample holds strong results, similar compounds and a random draw of the others, so the mix is not that of the screen.

molecular target: human ether-à-go-go-related gene (hERG) potassium channel (human, UniProt Q12809); experiment: primary screen, population patch clamp on CHO cells stably expressing hERG; higher = less effect of the substance
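Further: peak tail current of the secondary pulse compared with the same well before compound.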

Chain of human ether-à-go-go-related gene (hERG) potassium channel (Q12809 whole entry, looked up): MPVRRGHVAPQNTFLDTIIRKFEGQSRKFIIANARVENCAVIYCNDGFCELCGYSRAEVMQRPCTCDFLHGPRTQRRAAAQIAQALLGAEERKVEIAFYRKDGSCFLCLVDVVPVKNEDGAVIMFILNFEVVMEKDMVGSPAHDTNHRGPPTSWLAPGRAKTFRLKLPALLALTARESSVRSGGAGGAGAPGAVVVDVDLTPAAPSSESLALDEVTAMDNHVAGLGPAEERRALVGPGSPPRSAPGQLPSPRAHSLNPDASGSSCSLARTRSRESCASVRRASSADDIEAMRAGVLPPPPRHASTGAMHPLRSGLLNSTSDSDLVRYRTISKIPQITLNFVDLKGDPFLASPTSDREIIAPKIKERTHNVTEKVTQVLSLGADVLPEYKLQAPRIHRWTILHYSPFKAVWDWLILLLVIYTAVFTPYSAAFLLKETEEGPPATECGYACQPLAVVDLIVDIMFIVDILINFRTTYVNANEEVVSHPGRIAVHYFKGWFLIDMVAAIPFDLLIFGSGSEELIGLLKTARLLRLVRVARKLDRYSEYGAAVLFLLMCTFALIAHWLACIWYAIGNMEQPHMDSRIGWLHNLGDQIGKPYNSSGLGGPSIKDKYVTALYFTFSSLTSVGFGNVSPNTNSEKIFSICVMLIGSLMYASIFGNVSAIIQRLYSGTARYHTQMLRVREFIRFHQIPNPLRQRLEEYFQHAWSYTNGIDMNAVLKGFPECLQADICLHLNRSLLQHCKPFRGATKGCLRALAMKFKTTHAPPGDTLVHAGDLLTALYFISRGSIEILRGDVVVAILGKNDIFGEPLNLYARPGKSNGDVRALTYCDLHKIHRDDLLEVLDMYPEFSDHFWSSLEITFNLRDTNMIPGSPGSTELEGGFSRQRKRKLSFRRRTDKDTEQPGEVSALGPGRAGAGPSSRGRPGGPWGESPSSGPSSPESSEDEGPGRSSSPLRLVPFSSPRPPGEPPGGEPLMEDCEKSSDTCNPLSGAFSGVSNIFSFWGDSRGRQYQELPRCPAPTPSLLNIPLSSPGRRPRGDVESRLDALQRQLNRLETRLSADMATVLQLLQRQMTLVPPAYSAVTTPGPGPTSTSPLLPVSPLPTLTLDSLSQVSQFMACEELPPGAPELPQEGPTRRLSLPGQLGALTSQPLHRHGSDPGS

SMILES | hERG current change (%, negative = inhibition) at 10uM [%]
CCOC(=O)c1[nH]c2ccccc2c1NC(=O)CN(C)C | 7.08
CCOC(=O)C1(P(=O)(c2ccc(Cl)cc2)c2ccc(Cl)cc2)CCC1 | -25.2
Cc1ccc(CN2CCN(/N=C\C=C\c3ccccc3)CC2)cc1 | -72.2
Cc1cc(Cl)c(OCCCn2cncn2)c(Br)c1 | -14.1
Cc1c(NC(=S)NC(NC(=O)C(C)C)C(Cl)(Cl)Cl)c(=O)n(-c2ccccc2)n1C (stereo not shown) | -1.45
COc1ccc2c(CC(=O)OCC(=O)Nc3ccc(C)cc3)coc2c1 | -1.56
CCOc1ccc(Br)cc1S(=O)(=O)Nc1cccc(S(=O)(=O)N(CC)CC)c1 | -4.53
O=C(c1cnc2ccccc2n1)N1CCN(c2ccc(C(F)(F)F)cn2)CC1 | -17.1
CCCCn1c(N)c(Sc2ccc([N+](=O)[O-])cc2)c(=O)[nH]c1=O | -79.5
CC1(C)CC(=O)C(N=Nc2ccc(F)cc2)=C(O)C1 | -4.21
CCc1cc2c(=O)c(-c3nc(C)cs3)c(CCCC(=O)O)oc2cc1O | 29.7
CN1CCN(Cc2c(C(=O)N/N=C/c3cccc(Br)c3)nnn2-c2nonc2N)CC1 | -74.8
COc1ccc(C(=O)CSc2nnc(CNc3ccc(C)cc3C)n2Cc2ccco2)cc1 | 6.88
COc1ccc(C2(C)NC(=O)N(CC(=O)Nc3ccc(C)cc3Br)C2=O)cc1OC (stereo not shown) | 1.02
COc1cc(/C=C/C(=O)c2ccc(Cl)s2)cc(OC)c1O | -74.4
CCN(CC)S(=O)(=O)c1ccc2c(c1)N(CC(=O)N1CCCC1)C(=O)CO2 | -5.64
C=COCCn1c(=N)n(CCC)c2ccccc21.Cl | -28.3
O=C(NNC1CC(=O)N(c2ccc(Br)cc2)C1=O)c1ccccn1 (stereo not shown) | -4.01
CCN(CC)CCN(C(=O)CN1C(=O)c2ccccc2C1=O)c1nc2cc3c(cc2s1)OCO3.Cl | -17.8
Cc1nnc2n(c1=O)N=C(c1ccc(Cl)cc1)CS2 | 6.25
C/C(=N\Nc1ccc([N+](=O)[O-])cc1)c1ccc(N2CCOCC2)cc1 | 4.46
Oc1ccc(Cl)cc1C1=NNC(c2cccs2)C1 (stereo not shown) | 9.76

SMILES | hERG current change (%, negative = inhibition) at 10uM [%]
COC(=O)c1ccccc1NC(=S)N1CCN(C2CCCCC2)CC1 | -22.4
COc1ccc([C@H]2CC(=O)C=C(c3cccc(CO)c3)C2)cc1OC | -63.6
CCOC(=O)CSc1ncc(-c2ccc([N+](=O)[O-])cc2)[nH]1 | -61
CN1CCN(C(=O)Nc2ccc([N+](=O)[O-])cc2)CC1 | -23.8
CC(C)(C)c1csc(NC(=O)c2cccnc2)n1 | 13.6
CCCCN(C)Cc1c(C(=O)N2CCc3ccccc3C2)nc2ccc(Cl)cn12 | -50.1
CC(=O)c1cc(-c2ccccc2)n(CCC(=O)NC2CCCC2)c1C | 0.876
CC(C)(C)c1cc(CCC(=O)Nc2ccncc2)cc(C(C)(C)C)c1O | -16.6
CCCCC1=CC2=CC(=O)C(C)(OC(=O)CC)C(=O)C2=CN1Cc1ccc(OC)cc1 (stereo not shown) | -55.1
COC(=O)c1ccccc1S(=O)(=O)N1CCC(C(=O)OC(C)C(=O)NC(N)=O)CC1 (stereo not shown) | 29.7
CNC(=O)[C@@]1(Cc2ccccc2)C=C[C@@H](C)N1C(C)=O | 5.07
O=C(Cn1c(NCCO)nc2ccccc21)NCC(F)(F)F | 10.4
Cc1nn(CC(=O)N2CCCCCC2)c(=O)c2cc3occc3n12 | 14.6
CCC(CC)C(=O)NCCc1ccc(F)cc1 | 12.1
CCn1cc(C(=O)NCC(OC)OC)c(=O)c2cc(S(=O)(=O)N3CCC(C)CC3)ccc21 | -28.8
Cc1ccc2c(c1)N(CCC(=O)NCCCN1CCCC1)C(=O)C(C)O2 (stereo not shown) | 22.4
Cc1occc1-c1nnc(SCC(=O)NC2CCCC2)n1-c1ccccc1 | -74.8
CC1CCCCN1CCCNC(=O)c1cc(Br)c(Br)[nH]1 (stereo not shown) | -64.9
CS(=O)(=O)Nc1ccc(C(=O)NCc2ccccn2)cc1 | 0.863
O=C(COC(=O)c1ccc(S(=O)(=O)N2CCOCC2)cc1)NC1CCCCCCC1 | 12.2
CCC(C)n1c(SCc2ccc([N+](=O)[O-])cc2)nc2ccsc2c1=O (stereo not shown) | -11.6
